# From PMC5700166
# Target: T1, GST-Ap-NF-kB RHD (Exaiptasia pallida (Aiptasia), UniProt A0A913YAJ5 2-422)
# T1 sequence: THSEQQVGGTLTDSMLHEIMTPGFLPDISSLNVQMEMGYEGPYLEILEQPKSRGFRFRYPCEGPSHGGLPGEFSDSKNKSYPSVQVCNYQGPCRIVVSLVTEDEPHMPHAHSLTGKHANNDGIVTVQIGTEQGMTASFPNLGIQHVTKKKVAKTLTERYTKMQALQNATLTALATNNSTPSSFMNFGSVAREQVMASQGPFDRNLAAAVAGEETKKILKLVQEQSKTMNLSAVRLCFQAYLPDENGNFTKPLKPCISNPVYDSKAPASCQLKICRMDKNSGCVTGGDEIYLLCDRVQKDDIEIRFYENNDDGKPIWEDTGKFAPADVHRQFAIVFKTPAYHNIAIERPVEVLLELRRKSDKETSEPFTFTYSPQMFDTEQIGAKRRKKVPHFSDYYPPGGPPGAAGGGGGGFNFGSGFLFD
# Test: protein-binding microarray (PBM); PBM: ~300 nM protein, 6 mM HEPES pH 7.8, 80 mM KCl, 0.5 mM EDTA, 0.5 mM EGTA, 6% glycerol, 35 ng/ul poly-dIdC, 1% milk, 1 h, room temperature; Ap Aiptasia and Nv Nematostella (sea anemones) / Co Capsaspora / Aq Amphimedon (sponge) / Dm Drosophila / Hu human; RHD is the Rel homology domain; high values mean tight binding
# Settings: dsDNA, one strand shown
row,Sequence,binding signal [z-score]
1,CCGATTAACATCAGGGTATTCCATGATGTTAATCGGGTCTTGATTCGCTTGACGCTGCTG,3.89
2,CCGATTAACATCACAGGGAATTCTGATGTTAATCGGGTCTTGATTCGCTTGACGCTGCTG,4.57
3,CCGATTAACATCAGGGGGAGAGATGATGTTAATCGGGTCTTGATTCGCTTGACGCTGCTG,3.84

# Target: T2, GST-Nv-NF-kB (Cys allele) (Nematostella vectensis, UniProt E5G601 2-411)
# T2 sequence: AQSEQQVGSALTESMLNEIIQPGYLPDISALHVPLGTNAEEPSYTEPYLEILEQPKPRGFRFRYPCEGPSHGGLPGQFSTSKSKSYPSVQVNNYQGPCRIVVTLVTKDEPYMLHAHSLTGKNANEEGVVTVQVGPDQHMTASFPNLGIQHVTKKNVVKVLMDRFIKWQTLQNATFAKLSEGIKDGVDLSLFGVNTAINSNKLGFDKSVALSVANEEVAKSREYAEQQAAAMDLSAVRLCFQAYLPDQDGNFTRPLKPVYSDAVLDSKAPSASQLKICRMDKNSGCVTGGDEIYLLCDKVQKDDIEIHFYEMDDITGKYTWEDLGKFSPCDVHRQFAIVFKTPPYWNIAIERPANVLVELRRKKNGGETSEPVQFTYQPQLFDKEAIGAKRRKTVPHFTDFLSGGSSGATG
# Test: as above
# Settings: dsDNA, one strand shown
row,Sequence,binding signal [z-score]
1,CCGATTAACATCAAATAGGGAATTGATGTTAATCGGGTCTTGATTCGCTTGACGCTGCTG,5.11
2,CCGATTAACATCACGTTATTCCCTGATGTTAATCGGGTCTTGATTCGCTTGACGCTGCTG,2.96
3,CCGATTAACATCAAGGGATTTTCTGATGTTAATCGGGTCTTGATTCGCTTGACGCTGCTG,6.63
4,CCGATTAACATCAGGAGTTACCCTGATGTTAATCGGGTCTTGATTCGCTTGACGCTGCTG,3.81
5,CCGATTAACATCAGGGATTTCTATGATGTTAATCGGGTCTTGATTCGCTTGACGCTGCTG,4.04
6,CCGATTAACATCAGGGAACAACCTGATGTTAATCGGGTCTTGATTCGCTTGACGCTGCTG,2.46
7,CCGATTAACATCAGAATGCCCCCTGATGTTAATCGGGTCTTGATTCGCTTGACGCTGCTG,5.02
8,CCGATTAACATCAACTAATTCCCTGATGTTAATCGGGTCTTGATTCGCTTGACGCTGCTG,4.19
9,CCGATTAACATCAGGGAGCCCCCTGATGTTAATCGGGTCTTGATTCGCTTGACGCTGCTG,4.79
10,CCGATTAACATCACCCGGGAAAATGATGTTAATCGGGTCTTGATTCGCTTGACGCTGCTG,3.28
11,CCGATTAACATCAGGGGGATGGATGATGTTAATCGGGTCTTGATTCGCTTGACGCTGCTG,3.13
12,CCGATTAACATCAGACTTCCCCATGATGTTAATCGGGTCTTGATTCGCTTGACGCTGCTG,5.64
13,CCGATTAACATCAGGGAATGTACTGATGTTAATCGGGTCTTGATTCGCTTGACGCTGCTG,3.28
14,CCGATTAACATCACACATTTCCCTGATGTTAATCGGGTCTTGATTCGCTTGACGCTGCTG,4.57
15,CCGATTAACATCAACCACCCCCCTGATGTTAATCGGGTCTTGATTCGCTTGACGCTGCTG,2.31
16,CCGATTAACATCAGGGATTCCCATGATGTTAATCGGGTCTTGATTCGCTTGACGCTGCTG,4.61
17,CCGATTAACATCAATTCCCAAGGTGATGTTAATCGGGTCTTGATTCGCTTGACGCTGCTG,1.9

row,Sequence,binding signal [z-score]
1,CCGATTAACATCAGAATTACCCATGATGTTAATCGGGTCTTGATTCGCTTGACGCTGCTG,3.82
2,CCGATTAACATCAGGGGTTTACCTGATGTTAATCGGGTCTTGATTCGCTTGACGCTGCTG,5.44
3,CCGATTAACATCAGACAATTCCCTGATGTTAATCGGGTCTTGATTCGCTTGACGCTGCTG,5
4,CCGATTAACATCACCCATCCCCCTGATGTTAATCGGGTCTTGATTCGCTTGACGCTGCTG,3.91
5,CCGATTAACATCACTTCCCCCCATGATGTTAATCGGGTCTTGATTCGCTTGACGCTGCTG,4.18
6,CCGATTAACATCATCCCCGTGTCTGATGTTAATCGGGTCTTGATTCGCTTGACGCTGCTG,3.34
7,CCGATTAACATCAGGGAATGCACTGATGTTAATCGGGTCTTGATTCGCTTGACGCTGCTG,3.18
8,CCGATTAACATCAATTTTCCCAATGATGTTAATCGGGTCTTGATTCGCTTGACGCTGCTG,3.86
9,CCGATTAACATCAGTTCCCCCCATGATGTTAATCGGGTCTTGATTCGCTTGACGCTGCTG,4.32
10,CCGATTAACATCACGAGTTTCCCTGATGTTAATCGGGTCTTGATTCGCTTGACGCTGCTG,4.31
11,CCGATTAACATCAAGCGTTCCCCTGATGTTAATCGGGTCTTGATTCGCTTGACGCTGCTG,5.36
12,CCGATTAACATCAGGGGAGTAAATGATGTTAATCGGGTCTTGATTCGCTTGACGCTGCTG,3
13,CCGATTAACATCAAATTTCCCGCTGATGTTAATCGGGTCTTGATTCGCTTGACGCTGCTG,5.17
14,CCGATTAACATCAGGAGAACCCCTGATGTTAATCGGGTCTTGATTCGCTTGACGCTGCTG,3.59
15,CCGATTAACATCAGGGGAGTTAATGATGTTAATCGGGTCTTGATTCGCTTGACGCTGCTG,4.06
16,CCGATTAACATCAACATCCCCCCTGATGTTAATCGGGTCTTGATTCGCTTGACGCTGCTG,5.25
17,CCGATTAACATCAGGCCGTCCCCTGATGTTAATCGGGTCTTGATTCGCTTGACGCTGCTG,4.47
